Among the data in PubChem BioAssay (NCI) are growth values, retold here.

Common to all, as to assay: NCI-60 one-dose screen, 48 h (100 = growth as untreated, 0 = no growth, -100 = all killed)
The subject of one test is T-47D breast. The following applies: 10 µM.
Another test has as its system BT-549 breast. The following applies: 10 µM unless noted.
For another test, the system named is MDA-MB-435 melanoma. The conditions noted are these: 10 µM unless noted.
The subject of another test is SW-620 colon. The conditions noted are these: 10 µM unless noted.
The next test deals with MCF7 breast. The following applies: 10 µM unless noted.
A further test concerns HCT-116 colon. The following applies: 10 µM unless noted.
The subject of the next test is HCC-2998 colon. The conditions noted are these: 10 µM unless noted.
The test system of another test is KM12 colon. The conditions noted are these: 10 µM unless noted.

Molecules are shown by their SMILES. Compounds without any hit were thinned out: in the full panel of roughly 83,000, 20% have a hit.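 The endpoint reported here, percent growth, reads 100 for growth as untreated, 0 for no net growth and -100 for all cells dead.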 Unmarked numbers belong to inactive results. The source made the active and inactive calls. Rule for the calls: active = growth percent below 10; inactive = the rest.

For the molecule `CN([N-]C(=O)CC(=O)[N-]N(C)C(=S)c1ccccc1)C(=S)c1ccccc1.[Cu+2]`, the growth in the test on T-47D breast was -52.7% (active); in the test with BT-549 breast, -73% (active); in the test with MDA-MB-435 melanoma it was -83.9% (active); with SW-620 colon it was -67.4% (active); in the test with MCF7 breast, -48.3% (active); in the test with HCT-116 colon, -12.4% (active). Besides, the growth was -94.2% (active) in the test on HCC-2998 colon and -74.8% (active) in the test with KM12 colon.
Turning to `CC(=O)Nc1ccccc1-c1n[nH]c(=O)[nH]c1=O`, the growth in the test on T-47D breast is 97.5%; in the test with BT-549 breast it was 112%; in the test on MDA-MB-435 melanoma, 97.9%; with SW-620 colon it was 96.4%; in the test on MCF7 breast, 101%; in the test with HCT-116 colon, 104%. Besides, the results for the growth in the test on HCC-2998 colon and in the test on KM12 colon were 116% and 105%, respectively.
Regarding `Cl.Fc1c[c-]c(-c2ccccn2)c(F)c1.[Pt].c1ccc([PH+](CC[PH+](c2ccccc2)c2ccccc2)c2ccccc2)cc1`, the growth with T-47D breast was -65.2% (active); with BT-549 breast it was -69.2% (active); in the test on MDA-MB-435 melanoma it was -91.9% (active); with SW-620 colon it was -88.8% (active); in the test with MCF7 breast, -74.7% (active); in the test on HCT-116 colon, -90.4% (active). For the same molecule, the results for the growth in the test with HCC-2998 colon and in the test on KM12 colon were -82.9% (active) and -89.1% (active), respectively.
In the case of `O=C(C[Si](CC(=O)c1cccc(C(F)(F)F)c1)CC(=O)c1cccc(C(F)(F)F)c1)c1cccc(C(F)(F)F)c1`, the growth with T-47D breast is 98.7%; with BT-549 breast, 87.2%; in the test on MDA-MB-435 melanoma it was 26%; with SW-620 colon it was 35%; in the test with MCF7 breast it was 86.3%; with HCT-116 colon it was 23.5%. For the same molecule, the growth in the test on HCC-2998 colon is 83.6%.
Consider `COc1ccccc1-n1c(SCc2cc(OC)c(OC)c(OC)c2)nc2ccc(Cl)cc2c1=O`, for which the growth with T-47D breast is 43.9%; in the test with BT-549 breast, 39.5%; in the test with MDA-MB-435 melanoma it was -34.2% (active); with SW-620 colon it was 16.9%; in the test with MCF7 breast, 15.6%; in the test with HCT-116 colon it was 21.1%. In addition, the growth was 56.9% in the test with HCC-2998 colon and 16.4% with KM12 colon.
For the molecule `O=C1CCC(N2Cc3c(C#CCCCNC(=O)c4cc5c(o4)C(=O)c4ccccc4C5=O)cccc3C2=O)C(=O)N1` (stereo not given), the growth in the test with T-47D breast is 7.33% (active); in the test with BT-549 breast it was -94.8% (active); in the test with MDA-MB-435 melanoma, -94.5% (active); in the test with SW-620 colon, -34.7% (active); in the test with MCF7 breast, -68.6% (active); in the test on HCT-116 colon, -25.5% (active). Moreover, the growth is -64.1% (active) in the test on HCC-2998 colon and -1.98% (active) in the test on KM12 colon.
Turning to `COC(=O)/C=C1/CCC2C3CCC4=CC(=O)C(Br)CC4(C)C3C(=O)CC12C` (stereo not given), the growth in the test with T-47D breast was 54.8%; in the test on BT-549 breast, 95.9%; in the test on MDA-MB-435 melanoma, 76.3%; in the test with SW-620 colon it was 69.2%; in the test with MCF7 breast, 42.3%; in the test with HCT-116 colon it was 47.9%. The growth is 62.1% in the test with HCC-2998 colon and 81.1% in the test on KM12 colon.
In the case of `COc1nc2c(cc1S(=O)(=O)c1ccccc1)CCc1c-2cnn1-c1cccc(Cl)c1`, the growth in the test with T-47D breast was 59.6%; in the test on BT-549 breast, 80.8%; in the test on MDA-MB-435 melanoma it was 63%; in the test with SW-620 colon, 93.7%; in the test on MCF7 breast, 87.5%; with HCT-116 colon it was 62.9%. In addition, the values for the growth in the test with HCC-2998 colon and in the test on KM12 colon were 101% and 85.4%, respectively.
In the case of `CON=C1C[C@]2(C[C@@H]3C[C@@H](C/C=C(\C)C[C@@H](C)/C=C/C=C4\CO[C@@H]5[C@H](O)C(C)=C[C@@H](C(=O)O3)[C@]45O)O2)O[C@H](/C(C)=C/C(C)C)[C@H]1C`, the growth with T-47D breast was 29.7%; in the test on BT-549 breast, 89.2%; in the test with MDA-MB-435 melanoma it was 43.7%; with SW-620 colon, 34.5%; with MCF7 breast, 42%; in the test on HCT-116 colon, 17.8%. In addition, the growth in the test with HCC-2998 colon is 48.7%; in the test with KM12 colon it was 33.4%.
For `Cc1nc2cc(Nc3nc(Nc4ccc(F)cc4)nc(N4CCCC4)n3)ccc2n1Cc1ccccc1`, the growth in the test on T-47D breast was -31.3% (active); in the test on BT-549 breast it was -14% (active); with MDA-MB-435 melanoma, -74.2% (active); in the test with SW-620 colon it was -53.8% (active); with MCF7 breast, 3.05% (active); in the test with HCT-116 colon, -79.3% (active). Also, the figures for the growth with HCC-2998 colon and in the test with KM12 colon were -59.2% (active) and -73.4% (active), respectively.
As to `CCCCC(=O)N/N=C/c1cc(I)cc(I)c1O`, the growth with T-47D breast is 52.1%; in the test with BT-549 breast, 55.2%; in the test with MDA-MB-435 melanoma, 56.7%; in the test with SW-620 colon it was 54.6%; in the test with MCF7 breast it was 41.5%; in the test on HCT-116 colon it was 15.1%. The growth in the test with HCC-2998 colon was 66.5%; in the test with KM12 colon, 53.2%.
Turning to `O=S(=O)(Nc1ncccn1)c1ccc(Nc2ccc3nnc(-c4ccncc4)n3n2)cc1`, the growth in the test on T-47D breast was 101%; in the test on BT-549 breast, 106%; in the test with MDA-MB-435 melanoma, 108%; with SW-620 colon, 93%; in the test on MCF7 breast, 104%; in the test with HCT-116 colon it was 108%. Further, the growth with HCC-2998 colon was 111%; with KM12 colon it was 101%.
Regarding `COc1ccc(-c2c3c(N)c4c(nc3nc3c2c(C)nn3-c2ccccc2)CCCCC4)cc1`, the growth was 61.2% in the test with T-47D breast; 80.9% in the test with BT-549 breast; 78.8% in the test with MDA-MB-435 melanoma; 83.5% in the test on SW-620 colon; 62.8% in the test with MCF7 breast; 27.9% with HCT-116 colon. Also, the results for the growth in the test with HCC-2998 colon and with KM12 colon were 86.6% and 84.2%, respectively.
As to `COc1ccc(C(=O)C2=CC(=O)C(=O)C2)cc1OC`, the growth in the test on T-47D breast is 99.7%; in the test on BT-549 breast it was 93.8%; in the test with MDA-MB-435 melanoma, 106%; with SW-620 colon, 107%; with MCF7 breast, 95.9%; in the test on HCT-116 colon, 103%. In addition, the growth was 108% with HCC-2998 colon and 106% in the test with KM12 colon.
As to `Cc1ccc(C(=O)O[C@H](C(=O)O)[C@H](OC(=O)c2ccc(C)cc2)C(=O)O)cc1`, in the test with T-47D breast, the growth was 93.6%.
For `O=C(CCc1nnc2sc(-c3ccccc3)nn12)c1nc2ccccc2[nH]1`, the growth with T-47D breast is 80.3%; in the test with BT-549 breast, 98.4%; in the test with MDA-MB-435 melanoma it was 94.8%; with SW-620 colon, 123%; in the test with MCF7 breast, 87%; in the test with HCT-116 colon, 72.2%. The growth in the test on HCC-2998 colon is 104%; with KM12 colon, 100%.
